Results reported in the supplement of paper PMC3334620.
In all, about 33,000 sequences were measured (“E-score (-0.5 to 0.5)”: median about -0.012, highest 2% from about 0.27 on). Many of the other results were omitted from the sample, so the highest values are more common in it than they were.

These sequences were tested against T1, Vhr1 (UniProt P40522) (assay: PBM E-score (8-mer binding enrichment) (E-score (-0.5 to 0.5)); higher = stronger / more preferred TF binding). Settings: protein concentration: 200 nM; construct: GST-full length.
T1 sequence: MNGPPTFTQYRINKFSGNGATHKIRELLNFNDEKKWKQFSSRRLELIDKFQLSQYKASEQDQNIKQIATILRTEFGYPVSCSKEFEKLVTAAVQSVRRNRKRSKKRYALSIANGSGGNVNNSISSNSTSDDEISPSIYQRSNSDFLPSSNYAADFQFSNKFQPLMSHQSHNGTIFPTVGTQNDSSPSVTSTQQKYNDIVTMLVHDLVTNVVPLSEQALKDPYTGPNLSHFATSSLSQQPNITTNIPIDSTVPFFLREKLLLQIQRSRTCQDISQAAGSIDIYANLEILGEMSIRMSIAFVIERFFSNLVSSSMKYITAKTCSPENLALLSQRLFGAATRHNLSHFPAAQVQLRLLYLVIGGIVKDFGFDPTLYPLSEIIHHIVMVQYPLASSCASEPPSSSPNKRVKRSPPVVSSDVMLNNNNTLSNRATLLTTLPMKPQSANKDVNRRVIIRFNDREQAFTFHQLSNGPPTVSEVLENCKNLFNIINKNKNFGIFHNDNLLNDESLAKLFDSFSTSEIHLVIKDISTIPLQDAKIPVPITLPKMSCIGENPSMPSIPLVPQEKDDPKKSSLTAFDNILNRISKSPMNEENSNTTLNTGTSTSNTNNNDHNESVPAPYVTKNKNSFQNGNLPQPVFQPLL
Protocol: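 Universal 'all 10-mer' protein binding microarrays (Agilent AMADID 015681) probed with GST-tagged S. cerevisiae TFs (full-length or DBD) made by in vitro transcription/translation (PURExpress), about 100-200 nM. Bound TF was detected with fluorescent anti-GST. Each ungapped 8-mer (which stands for itself and its reverse complement) is scored by the PBM enrichment score (E-score), a modified Wilcoxon-Mann-Whitney statistic from -0.5 to +0.5, computed with the Universal PBM Analysis Suite. Scale: above 0.35 generally sequence-specific binding.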

Row | Sequence | PBM E-score
1 | ACATTCAT | 0.0173
2 | GCCACTCC | 0.205
3 | GGCTCCTA | -0.136
4 | GCTATGAC | 0.201
5 | GCCCCTCC | 0.331
6 | ACTCCAGA | 0.0505
7 | AAATGGAC | -0.0108
8 | GATAATCA | 0.301
9 | ATGATATA | 0.0327
10 | ATATATCA | 0.0989
11 | AACTAGTT | -0.125
12 | AACTCGGA | 0.0616
13 | AAACCAGT | 0.0233
14 | CCCGCGGC | 0.272
15 | ATCGTCAT | 0.134
16 | ATTCACCC | 0.135
17 | GACCCTAA | -0.109
18 | ATTACTCA | 0.29
19 | AACAGCAT | 0.0405
20 | CCGTCACA | -0.0936
21 | ACCCGCGC | 0.342
22 | GCTGTCAA | -0.125
23 | CACCTGCA | 0.0182
24 | AACTACTC | 0.19
25 | ATGGCTCA | 0.293

Row | Sequence | PBM E-score
26 | TAAGCCTA | -0.259
27 | CATGGCTA | 0.224
28 | ACTCATGC | 0.322
29 | ATGTATCA | 0.267
30 | GACTCAGC | 0.404
31 | ATCCATCA | 0.289
32 | ACTCAGTC | 0.314
33 | AGACTCAA | 0.214
34 | AACTGGGT | -0.041
35 | ACGACTAT | 0.195
36 | CATGAGAG | 0.147
37 | CCAGCCAA | -0.119
38 | AGCATCTC | 0.0587
39 | GTTGCCTA | -0.162
40 | CTGAATTA | -0.00808
41 | GCGACTAC | 0.341
42 | AAGTGTGA | 0.0182
43 | GAAGATAC | 0.00993
44 | AAAGAATG | 0.0281
45 | CCCAGCAG | 0.0474
46 | AGGCTGAG | -0.0574
47 | CATGCTCC | -0.08
48 | ATTCATGG | 0.21
49 | ACTATCAA | 0.112
50 | CATATATA | 0.256

Row | Sequence | PBM E-score
51 | ATCCAAGC | 0.0358
52 | CGGGTCAG | 0.204
53 | CGTCACCA | -0.036
54 | ATGTGTCA | 0.143
55 | ACAGGTCC | -0.195
56 | CTTACTCC | 0.0868
57 | GGAGTCGA | 0.122
58 | ACTGTAGA | 0.0811
59 | AGTCGCCC | 0.346
60 | CGATTTAG | -0.0352
61 | CCATTAGC | -0.0966
62 | AGTCAGCG | 0.347
63 | ATCATGCC | 0.0697
64 | ATCACCCC | 0.199
65 | ACGCTCCC | -0.108
66 | AACACAGC | 0.229
67 | GGTCATTA | -0.0362
68 | AGTCATGG | 0.458
69 | AATCATAC | 0.4
70 | AGTATATC | 0.0944
71 | TGTCGGAA | 0.0453
72 | CAGTTACG | -0.125
73 | CCTCACGC | 0.0696
74 | CACGCGTC | 0.275
75 | GCTGCCAA | -0.0372

Row | Sequence | PBM E-score
76 | ATGAACCA | 0.294
77 | CAGTCAGA | 0.224
78 | ACTGAGTG | 0.0665
79 | ACTAGGCT | 0.154
80 | CTACTCAA | 0.113
81 | CACCCTCC | 0.276
82 | AGTCAGAA | 0.18
83 | ATGGGTGG | 0.242
84 | GGACTAAC | -0.00735
85 | CTACCTGC | -0.0175
86 | CTGGGCTC | -0.135
87 | GTCACAAA | -0.0213
88 | ACGCTAGC | -0.322
89 | AGAAAATG | -0.163
90 | AAACCATA | 0.0822
91 | CGATGGGC | 0.297
92 | GCGACTCA | 0.477
93 | CTCGCGAC | 0.242
94 | AGCTCCCT | -0.235
95 | ATTCGGTG | 0.106
96 | ATGACTTC | 0.341
97 | GTGCAAAC | -0.0932
98 | CGCGACGC | -0.00297
99 | AGTCAGAT | 0.27
100 | AGATCTGC | -0.0821

Row | Sequence | PBM E-score
101 | ATCGCCTA | 0.0387
102 | AAGCCTCG | 0.00094
103 | AACCAGGA | -0.00068
104 | ATATATAA | 0.247
105 | GAACGATA | -0.0543
106 | CGCGCGCC | 0.228
107 | AGGGCTCA | 0.0814
108 | GCCCACAC | 0.069
109 | AGAGAGTC | 0.215
110 | TAATGGCA | -0.00432
111 | ACGATAAT | 0.0207
112 | GCGCTAAA | -0.142
113 | AGATATGA | 0.161
114 | ACCGCCCC | 0.325
115 | GAAGGGTA | 0.0935
116 | ATCCTCCC | -0.107
117 | CGGAGATC | -0.0653
118 | GCAGCTCA | -0.254
119 | CGCACGCC | 0.167
120 | ACCCGCCC | 0.428
121 | CGCGGCTA | -0.0223
122 | GTGCTTAA | -0.136
123 | CACCCACC | 0.317
124 | AATTCTTC | -0.211
125 | CGCAATCC | -0.0979

Row | Sequence | PBM E-score
126 | CACTAATC | 0.19
127 | AGCAGCGG | 0.0635
128 | ATTAGTTA | 0.143
129 | CATGGAGA | 0.155
130 | GTATAGAC | 0.145
131 | CGTAGTCA | 0.372
132 | AGACTCCC | -0.00382
133 | CGGATTGA | 0.132
134 | GGTAGTAA | -0.193
135 | CGGCACGC | -0.0534
136 | ATTCATTG | 0.0738
137 | CGTGGGGA | 0.0323
138 | AGGACTGA | -0.143
139 | ATAATCAT | 0.389
140 | TGGACACA | 0.0645
141 | CCCGCTAG | -0.249
142 | CATGTATA | 0.28
143 | AAGTCACA | 0.246
144 | GGCTGCCA | 0.181
145 | ACATCTAC | 0.155
146 | ACGGAGTA | 0.0079
147 | ATCATTAA | 0.0987
148 | CGGTCATC | 0.124
149 | TACAGTCA | 0.294
150 | CCCATGGG | 0.285

Row | Sequence | PBM E-score
151 | ACTCATCT | 0.199
152 | CATGGGAC | 0.02
153 | AATTAATA | 0.102
154 | AGTCATAA | 0.344
155 | ACACAGCT | 0.127
156 | CTAGTCAC | 0.34
157 | CTACTCAG | 0.153
158 | CCAACAGA | -0.0653
159 | GACTCACC | 0.469
160 | ACAGTATG | 0.277
161 | CCGGTAGC | -0.00183
162 | CATACTAG | 0.238
163 | ACACAGCC | 0.232
164 | ATGAAGTG | -0.149
165 | ACAGTACT | 0.0536
166 | ATTTTAGC | -0.141
167 | GCGGGTCA | 0.308
168 | GGTCATAC | 0.0467
169 | GACCACGC | 0.148
170 | AAGAGTCG | 0.281
171 | GCCTTAGA | -0.114
172 | GATACATA | 0.332
